Data reported in PubChem BioAssay (NCATS).
Inconclusive results are not listed. Activity calls are given as the source filed them. Unless noted, calls follow the shape of the dose curve; as a rule, active = well fitted inhibition curve with a large enough effect; inconclusive = small, poorly fitted or top-dose-only effect; inactive = flat fitted curve, though single readings scatter.

What was measured:
[1] = qHTS drug screen for cell cycle checkpoint inhibitors in PARPi-resistant BRCA-mutant ovarian cancer cell lines. (AID 1963452; calls by dose curve); details: PEO1/OlaR viability, CellTiter-Glo luminescence, 96 h; for Z-AUC: stronger effect = lower value
How it was run: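 PEO1, PEO4 and PEO1/OlaR ovarian cancer cells, 600 per well, exposed 96 h at 37C to a dilution series. Viability read by CellTiter-Glo luminescence, normalized to DMSO and empty wells; activity summarized as Z-AUC.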

[2] = qHTS profiling for inhibitors of Plasmodium falciparum proliferation (AID 504749);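 as to activity, negative = inhibition: 0% = DMSO vehicle and full inhibition = artemisinin control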; as to all read-outs here: nearly all actives have a fitted effect of over 60% in size; details: P. falciparum in erythrocytes, SYBR Green DNA, 72 h; for activity, negative = inhibition: at 28.7 µM (top of the series)
How it was run: (§1)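 Infected RBCs, 0.3% parasitemia/2.5% Hct final; cpd 72 h, 37 C, 5% CO2; lysis buffer with saponin/triton/SYBR Green I, o/n RT dark; FI 485/535; norm. to artemisinin (0.29 uM) and DMSO.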

3D7 = assay: as above; details: P. falciparum in erythrocytes, SYBR Green DNA, 72 h; series mostly up to 28.7 µM
How it was run: as §1

7G8 = assay: as above; details: P. falciparum in erythrocytes, SYBR Green DNA, 72 h; series mostly up to 28.7 µM
How it was run: as §1

AA1029 = assay: as above; details: P. falciparum in erythrocytes, SYBR Green DNA, 72 h; series mostly up to 28.7 µM
How it was run: as §1

AS120 = assay: as above; details: P. falciparum in erythrocytes, SYBR Green DNA, 72 h; series mostly up to 28.7 µM
How it was run: as §1

ATS189 = assay: as above; details: P. falciparum in erythrocytes, SYBR Green DNA, 72 h; series mostly up to 28.7 µM
How it was run: as §1

ATS95 = assay: as above; details: P. falciparum in erythrocytes, SYBR Green DNA, 72 h
How it was run: as §1

C2A = assay: as above; details: P. falciparum in erythrocytes, SYBR Green DNA, 72 h; series mostly up to 28.7 µM
How it was run: as §1

CP185 = assay: as above; details: P. falciparum in erythrocytes, SYBR Green DNA, 72 h; series mostly up to 28.7 µM
How it was run: as §1

CP191 = assay: as above; details: P. falciparum in erythrocytes, SYBR Green DNA, 72 h; series mostly up to 28.7 µM
How it was run: as §1

[3] = measured here: PEO1 parental Z-AUC
Potency is read from the fitted curve at half-maximal effect.

SMILES: C=CCNC1=C2C[C@@H](C)C[C@H](OC)[C@H](O)[C@@H](C)/C=C(\C)[C@H](OC(N)=O)[C@@H](OC)/C=C\C=C(/C)C(=O)NC(=CC1=O)C2=O
- Z-AUC [1]: -0.418 (inactive)
- Z-AUC [1, 3]: -0.98
- Z-AUC ([1]; measured here: PEO4 Z-AUC): -0.867
- Potency ([2]; parasite line A): 1410 nM (active)
- Potency ([2]; parasite line B): 2240 nM (active)
- Potency (3D7): 2240 nM (active)
- Potency (7G8): 447 nM (active)
- Potency (AA1029): 1410 nM (active)
- Potency (AS120): 1410 nM (active)
- Potency (ATS189): 2240 nM (active)
- Potency (ATS95): 2000 nM (active)
- Potency (C2A): 2000 nM (active)
- Potency (CP185): 2510 nM (active)
- Potency (CP191): 2000 nM (active)

SMILES: CC(=O)N1CCN(CCOc2ccc(C3CCN(C4=Nn5c(nnc5C(F)(F)F)CC4)CC3)cc2)CC1
- Z-AUC [1]: -0.519 (inactive)
- Z-AUC [1, 3]: -0.781
- Z-AUC ([1]; measured here: PEO4 Z-AUC): -0.776

SMILES: COCC(=O)NC/C=C/c1ccc2ncnc(Nc3ccc(Oc4ccc(C)nc4)c(C)c3)c2c1
- Z-AUC [1]: -0.178 (inactive)
- Z-AUC [1, 3]: -0.29
- Z-AUC ([1]; measured here: PEO4 Z-AUC): -0.0701

SMILES: Cc1cc(F)c(C(=O)Nc2cccc(-c3nncn3C(C)C)n2)cc1-n1cnc(C2CC2)c1
- Z-AUC [1]: -0.535 (inactive)
- Z-AUC [1, 3]: -0.555
- Z-AUC ([1]; measured here: PEO4 Z-AUC): -0.37

SMILES: COc1cc(N2CCC(N)CC2)ccc1Nc1ncc(Cl)c(-c2c[nH]c3ccccc23)n1
- Z-AUC [1]: -1.17 (inactive)
- Z-AUC [1, 3]: -1.5
- Z-AUC ([1]; measured here: PEO4 Z-AUC): -2.07

SMILES: Cc1cc(N2CCOCC2)ccc1Nc1nc(NC2CCCCC2)c2[nH]cnc2n1
- Z-AUC [1]: -0.0672 (inactive)
- Z-AUC [1, 3]: -0.748
- Z-AUC ([1]; measured here: PEO4 Z-AUC): -0.826

SMILES: Cc1[nH]c(/C=C2\C(=O)Nc3ccc(F)cc32)c(C)c1C(=O)NCCN1CCCC1
- Z-AUC [1]: 0.66 (inactive)
- Z-AUC [1, 3]: 0.734
- Z-AUC ([1]; measured here: PEO4 Z-AUC): 0.596

SMILES: CN[C@H]1CC[C@@H](c2ccc(Cl)c(Cl)c2)c2ccccc21
- Z-AUC [1]: 0.0758 (inactive)
- Z-AUC [1, 3]: 0.141
- Z-AUC ([1]; measured here: PEO4 Z-AUC): -0.265

SMILES: CCCOc1ccc2nc(NC(=O)OC)sc2c1
- activity, negative = inhibition ([2]; parasite line A): -2.17% (inactive)
- activity, negative = inhibition ([2]; parasite line B): 4.31% (inactive)
- Potency (3D7): inactive
- Potency (7G8): inactive
- Potency (AA1029): inactive
- Potency (AS120): inactive
- Potency (ATS189): inactive
- Potency (C2A): inactive
- Potency (CP185): inactive
- Potency (CP191): inactive

SMILES: FC(F)(F)c1ccc(/C=C/c2nc(COc3ccc(CCCCn4ccnn4)cc3)co2)cc1
- Potency [1]: 195 nM (active)
- Z-AUC [1, 3]: -3.45
- Z-AUC ([1]; measured here: PEO4 Z-AUC): -2.45

SMILES: COC1C(OC(=O)/C=C/C=C/C=C/C=C/C(=O)O)CCC2(CO2)C1C1(C)OC1CC=C(C)C (stereo unspecified)
- Potency (7G8): 5.6 nM (active)
- Potency (CP191): 50.1 nM (active)

SMILES: NC(=O)c1ccccc1Nc1ccnc(Nc2cccc(O)c2)n1
- Z-AUC [1]: -1.9 (inactive)
- Z-AUC [1, 3]: -1.44
- Z-AUC ([1]; measured here: PEO4 Z-AUC): -1.66

SMILES: Cc1ccc(NC(=O)c2ccc(CN3CCNCC3)cc2)cc1Nc1nccc(-c2cccnc2)n1
- Z-AUC [1]: 0.805 (inactive)
- Z-AUC [1, 3]: 0.225
- Z-AUC ([1]; measured here: PEO4 Z-AUC): 0.453
